Results reported in PubChem BioAssay (NCATS).
Inconclusive results are not listed. Active and inactive are the calls of the source. Calls follow the shape of the dose curve; as a rule, active = well fitted curve in the direction sought with a large enough effect; inconclusive = small, poorly fitted or top-dose-only effect, or another doubt; inactive = no such curve, though single readings can be large; an effect the other way counts as inactive or inconclusive.

Key:
[1] = qHTS of pediatric cancer cell lines to identify multiple opportunities for drug repurposing: Primary screen for A673 cells (AID 1347092); also: nearly all actives have a fitted effect of over 45% in size
In short: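 Titration-based qHTS on A673 cells: MIPE compounds spanned 11 points (0.78 nM to 46 µM final), NPC compounds 8 points (0.59 nM to 46 µM final). Viability after 48 h was measured by ATP luminescence.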

[2] = qHTS of pediatric cancer cell lines to identify multiple opportunities for drug repurposing: Primary screen for SK-N-MC cells (AID 1347093); also: series mostly up to about 46 µM
In short: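 Metabolically active cells were quantified by ATP-dependent luminescence (CellTiter-Glo, 15 min at room temperature) following 48 h treatment. Cells had been plated at 500-1,000 per well and settled for 5 h beforehand.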

[3] = qHTS of pediatric cancer cell lines to identify multiple opportunities for drug repurposing: Primary screen for BT-37 cells (AID 1347094); also: series mostly up to about 57 µM
In short: (§1)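 Viability was measured as metabolically active cells after 48 hours of treatment, read by CellTiter-Glo luminescence. Compounds were tested at multiple final concentrations, giving concentration-response curves.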

[4] = qHTS of pediatric cancer cell lines to identify multiple opportunities for drug repurposing: Primary screen for NB-EBc1 cells (AID 1347095)
In short: as §1

[5] = qHTS of pediatric cancer cell lines to identify multiple opportunities for drug repurposing: Primary screen for U-2 OS cells (AID 1347096); also: nearly all actives have a fitted effect of over 50% in size
In short: (§2)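 Cells (500-1,000/well) in growth media were settled 5 h at 37 degrees C, then given compounds for 48 h. Viability was read as CellTiter-Glo luminescence. Primary runs used MIPE at 11 points (0.78 nM-46 µM) and NPC at 8 points (0.59 nM-46 µM); follow-ups used 11 points.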

[6] = qHTS of pediatric cancer cell lines to identify multiple opportunities for drug repurposing: Primary screen for Saos-2 cells (AID 1347097); also: nearly all actives have a fitted effect of over 40% in size
In short: as §1

[7] = qHTS of pediatric cancer cell lines to identify multiple opportunities for drug repurposing: Primary screen for SK-N-SH cells (AID 1347098);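 also: DMSO served as neutral control and bortezomib at 2.3 µM as positive control; nearly all actives have a fitted effect of over 65% in size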
In short: (§3)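 Cells (500-1,000/well) rested 5 h, then received compounds for 48 h; metabolically active cells were measured by CellTiter-Glo luminescence. Final concentrations spanned up to 46 µM (MIPE, 11-point) or 0.59 nM-46 µM (NPC, 8-point) in primary screens, 11-point in follow-ups.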

[8] = qHTS of pediatric cancer cell lines to identify multiple opportunities for drug repurposing: Primary screen for NB1643 cells (AID 1347099); also: nearly all actives have a fitted effect of over 50% in size
In short: as §1

[9] = qHTS of pediatric cancer cell lines to identify multiple opportunities for drug repurposing: Primary screen for LAN-5 cells (AID 1347100)
In short: as §2

[10] = qHTS of pediatric cancer cell lines to identify multiple opportunities for drug repurposing: Primary screen for Rh18 cells (AID 1347102); also: nearly all actives have a fitted effect of over 65% in size
In short: as §2

[11] = qHTS of pediatric cancer cell lines to identify multiple opportunities for drug repurposing: Primary screen for RD cells (AID 1347104); also: nearly all actives have a fitted effect of over 55% in size
In short: as §1

[12] = qHTS of pediatric cancer cell lines to identify multiple opportunities for drug repurposing: Primary screen for control Hh wild type fibroblast cells (AID 1347106);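 also: series mostly up to about 46 µM; a drop in luminescence marks cytotoxicity and a rise apparent proliferation; nearly all actives have a fitted effect of over 55% in size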
In short: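 Viability after 48 h compound treatment at 37C, 500-1,000 cells/well, read as ATP luminescence with CellTiter-Glo. Primary screens used 11-point (MIPE, 0.78 nM-46 µM) or 8-point (NPC, 0.59 nM-46 µM) final concentrations; follow-up screens used 11-point dilutions.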

[13] = qHTS of pediatric cancer cell lines to identify multiple opportunities for drug repurposing: Primary screen for Rh30 cells (AID 1347107); also: series mostly up to about 46 µM; nearly all actives have a fitted effect of over 75% in size
In short: as §2

[14] = qHTS of pediatric cancer cell lines to identify multiple opportunities for drug repurposing: Primary screen for BT-12 cells (AID 1347101); also: nearly all actives have a fitted effect of over 25% in size
In short: as §3

[15] = qHTS of pediatric cancer cell lines to identify multiple opportunities for drug repurposing: Primary screen for MG 63 (6-TG R) cells (AID 1347105); also: nearly all actives have a fitted effect of over 50% in size
In short: as §1

[16] = qHTS of pediatric cancer cell lines to identify multiple opportunities for drug repurposing: Primary screen for Rh41 cells (AID 1347108);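 also: series mostly up to about 46 µM; luminescence drop marks cytotoxic hits; nearly all actives have a fitted effect of over 70% in size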
In short: as §1

[17] = qHTS of pediatric cancer cell lines to identify multiple opportunities for drug repurposing: Primary screen for OHS-50 cells (AID 1347103); also: nearly all actives have a fitted effect of over 40% in size
In short: as §3

Measured: Potency

COc1ccc(CCN(C)CCCC(C#N)(c2cc(OC)c(OC)c(OC)c2)C(C)C)cc1OC (stereo not given)
not listed: [14] | [15] | [16] | [17]
inactive: all other assays above

Cc1ccc(/C(=C\CN2CCCC2)c2ccccn2)cc1
not listed: [17]
inactive: all other assays above

Brc1c(NC2=NCCN2)ccc2nccnc12
not listed: [10]
inactive: all other assays above

CCCOc1ccccc1-c1nc2n[nH]nc2c(=O)[nH]1
not listed: [10]
inactive: all other assays above

FC(F)(F)c1ccccc1-n1ccnc1
not listed: [7]
inactive: all other assays above

C=CCc1ccccc1OCC(O)CNC(C)C (stereo not given)
not listed: [10] | [15]
inactive: all other assays above

CCN1CCC[C@H]1CNC(=O)c1c(O)c(Cl)cc(Cl)c1OC
not listed: [14]
inactive: all other assays above

CC(C)[N+](C)(CCOC(=O)C1c2ccccc2Oc2ccccc21)C(C)C
not listed: [14]
inactive: all other assays above

CCCCNc1ccc(C(=O)OCCN(C)C)cc1
not listed: [10] | [17]
inactive: all other assays above

CCCNC(C)C(=O)Nc1ccccc1C (stereo not given)
not listed: [14]
inactive: all other assays above

O=C1CC2(CCCC2)CC(=O)N1CCCCN1CCN(c2ncccn2)CC1
not listed: [10]
inactive: all other assays above

CCCN(CCC)C(=O)C(CCC(=O)O)NC(=O)c1ccccc1 (stereo not given)
not listed: [10]
inactive: all other assays above

CCn1ccnc1CC1COc2ccccc2O1 (stereo not given)
not listed: [10]
inactive: all other assays above

O=C(O)CP(=O)(O)O
not listed: [7]
inactive: all other assays above

CCn1cc(C(=O)O)c(=O)c2cc3c(cc21)OCO3
not listed: [10]
inactive: all other assays above
